According to PubChem BioAssay (Tox21):
Inconclusive results are not listed. The source made the active and inactive calls. Unless noted, the call rests on the fitted dose curve; in most records, active means well fitted curve in the direction sought with a large enough effect in the repeat runs; inconclusive means weak or mixed curves; inactive means no such curve, though single readings can be large; an effect the other way counts as inactive or inconclusive.

Columns and labels:
[1] = qHTS assay to identify small molecule agonists of the peroxisome proliferator-activated receptor delta (PPARd) signaling pathway - cell viability counter screen (AID 743211); further: nearly all actives have a fitted effect of over 55% in size
Procedure, shortened: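 PPARd-bla HEK293H cells (UAS-beta-lactamase reporter) were treated with compounds for 17 h at 37 C. Viability was then read in the same wells by CellTiter-Glo luminescence after 30 min at room temperature.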

[2] = molecular target: Peroxisome proliferator-activated receptor delta (Homo sapiens) (UniProt Q03181); assay: qHTS assay to identify small molecule agonists of the peroxisome proliferator-activated receptor delta (PPARd) signaling pathway (AID 743212; calls by dose curve)
Procedure, shortened: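 HEK293H UAS-bla reporter cells, human PPARd system; compounds delivered in DMSO after 5 h plating, then at 37 C. Beta-lactamase FRET read, 2 h RT substrate step.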

[3] = qHTS assay to identify small molecule antagonists of the peroxisome proliferator-activated receptor delta (PPARd) signaling pathway - cell viability counter screen (AID 743213); further: nearly all actives have a fitted effect of over 50% in size
Procedure, shortened: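 Luminescence from CellTiter-Glo, added after the bla read and incubated 30 min at room temperature, gives viability of HEK293H PPARd-bla cells exposed to compounds for 17 h at 37 C with 300 nM L165041.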

[4] = molecular target: Peroxisome proliferator-activated receptor delta (Homo sapiens) (UniProt Q03181); assay: qHTS assay to identify small molecule antagonists of the peroxisome proliferator-activated receptor delta (PPARd) signaling pathway (AID 743215; active means well fitted inhibition curve with a large enough effect in the signal ratio in the repeat runs, not every such curve was filed as active; the % refers to the signal ratio;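 further: cells stimulated with agonist L165041 at 300 nM final during compound exposure; series mostly up to about 62 µM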)
Procedure, shortened: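 PPARd UAS-bla HEK293H cells were pre-incubated 5 h at 37 C, then given test compounds in DMSO plus agonist L165041 (300 nM final). After 17 h at 37 C, beta-lactamase FRET substrate was added; fluorescence read after 2 h at room temperature.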

[5] = qHTS assay to identify small molecule agonists of the farnesoid-X-receptor (FXR) signaling pathway - cell viability counter screen (AID 743218); further: nearly all actives have a fitted effect of over 45% in size
Procedure, shortened: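 FXR-UAS-bla HEK 293T cells, plated 5 h at 37 C, were exposed to compounds for 16 h at 37 C. CellTiter-Glo was then added to the same wells as the bla readout; luminescence read after 30 min at room temperature.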

[6] = qHTS assay to identify small molecule antagonists of the farnesoid-X-receptor (FXR) signaling pathway - cell viability counter screen (AID 743221; active means well fitted cell-killing curve with a large enough effect in the repeat runs, not every such curve was filed as active; further: nearly all actives have a fitted effect of over 50% in size)
Procedure, shortened: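 FXR-UAS-bla HEK 293T cells were treated with test compounds plus chenodeoxycholic acid (50 uM final) for 16 h at 37 C. Cell viability in the same wells was then read as CellTiter-Glo luminescence after 30 min at room temperature.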

[7] = molecular target: Vitamin D3 receptor (Homo sapiens) (UniProt P11473); assay: qHTS assay to identify small molecule agonists of the vitamin D receptor (VDR) signaling pathway (AID 743222; calls by dose curve)
Procedure, shortened: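 VDR-bla cells were plated 4 h at 37C/5% CO2, then exposed to compounds in DMSO for 16 h. After LiveBLAzer B/G FRET substrate addition and 2 h at room temperature, beta-lactamase reporter fluorescence was read.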

[8] = molecular target: Vitamin D3 receptor (Homo sapiens) (UniProt P11473); assay: qHTS assay to identify small molecule antagonists of the vitamin D receptor (VDR) signaling pathway (AID 743223; active means well fitted inhibition curve with a large enough effect in the signal ratio in the repeat runs, not every such curve was filed as active; the % refers to the signal ratio)
Procedure, shortened: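 VDR-bla cells were plated, incubated 4 h at 37C, then given compound and 1alpha,25-dihydroxyvitamin D3 (3 nM final). After 16 h at 37C, LiveBLAzer B/G FRET substrate was added for 2 h at room temperature and fluorescence read.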

[9] = molecular target: Bile acid receptor (Homo sapiens) (UniProt Q96RI1); assay: qHTS assay to identify small molecule agonists of the farnesoid-X-receptor (FXR) signaling pathway (AID 743220; active means well fitted activation curve with a large enough effect in the signal ratio in the repeat runs, not every such curve was filed as active; the % refers to the signal ratio)
Procedure, shortened: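 Beta-lactamase reporter under UAS control in GeneBLAzer FXR HEK 293T cells (5000/well) measured with LiveBLAzer FRET substrate after 2 h at room temperature. Compound exposure lasted 16 h at 37C.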

Measured: Potency

Sequence of Peroxisome proliferator-activated receptor delta (Homo sapiens) (Q03181 whole entry, looked up): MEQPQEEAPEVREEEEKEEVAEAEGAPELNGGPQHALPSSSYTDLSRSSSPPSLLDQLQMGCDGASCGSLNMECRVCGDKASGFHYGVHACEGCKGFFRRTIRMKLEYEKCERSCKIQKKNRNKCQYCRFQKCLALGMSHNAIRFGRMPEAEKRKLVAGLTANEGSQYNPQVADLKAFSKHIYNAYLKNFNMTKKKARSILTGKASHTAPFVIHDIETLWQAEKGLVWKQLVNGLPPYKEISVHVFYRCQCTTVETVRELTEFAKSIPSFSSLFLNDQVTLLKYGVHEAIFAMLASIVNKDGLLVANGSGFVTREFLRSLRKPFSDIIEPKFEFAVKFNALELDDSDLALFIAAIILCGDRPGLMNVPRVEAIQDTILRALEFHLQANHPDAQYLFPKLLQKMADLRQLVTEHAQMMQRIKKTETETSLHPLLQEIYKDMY
Sequence of Vitamin D3 receptor (Homo sapiens) (P11473 whole entry, looked up): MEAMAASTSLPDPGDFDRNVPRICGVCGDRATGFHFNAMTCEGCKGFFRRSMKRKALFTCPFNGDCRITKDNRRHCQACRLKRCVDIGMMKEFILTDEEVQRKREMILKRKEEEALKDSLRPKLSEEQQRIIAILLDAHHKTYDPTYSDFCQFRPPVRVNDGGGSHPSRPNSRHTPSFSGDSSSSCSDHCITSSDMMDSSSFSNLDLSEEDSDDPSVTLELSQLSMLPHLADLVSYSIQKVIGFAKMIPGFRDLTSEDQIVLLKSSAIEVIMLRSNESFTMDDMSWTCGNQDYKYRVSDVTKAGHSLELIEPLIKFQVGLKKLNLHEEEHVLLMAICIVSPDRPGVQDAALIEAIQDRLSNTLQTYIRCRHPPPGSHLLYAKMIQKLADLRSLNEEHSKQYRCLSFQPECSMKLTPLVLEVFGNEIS
Sequence of Bile acid receptor (Homo sapiens) (Q96RI1 whole entry, looked up): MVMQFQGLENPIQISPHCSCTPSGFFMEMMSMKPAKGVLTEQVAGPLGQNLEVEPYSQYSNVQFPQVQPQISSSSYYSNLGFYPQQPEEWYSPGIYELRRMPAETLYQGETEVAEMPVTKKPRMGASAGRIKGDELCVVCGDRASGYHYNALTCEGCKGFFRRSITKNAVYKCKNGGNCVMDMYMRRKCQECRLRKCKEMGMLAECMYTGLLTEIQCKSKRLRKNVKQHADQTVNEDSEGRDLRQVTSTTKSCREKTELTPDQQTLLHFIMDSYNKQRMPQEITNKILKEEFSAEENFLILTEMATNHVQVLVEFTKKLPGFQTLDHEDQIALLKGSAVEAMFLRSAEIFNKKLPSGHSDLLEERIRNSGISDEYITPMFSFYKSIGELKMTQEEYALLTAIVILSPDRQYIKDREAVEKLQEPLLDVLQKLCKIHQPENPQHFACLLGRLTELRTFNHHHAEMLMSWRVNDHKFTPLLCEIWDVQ

Fc1ccccc1-c1ccccc1
not listed: [9]
inactive: all other assays above

CCCCCCCCN(C)CCCCCCCC
not listed: [9]
inactive: all other assays above

CC(C)(C)OC(=O)N1C[C@@H](F)C[C@H]1C(=O)O
not listed: [9]
inactive: all other assays above

CCCCCCCCCCCCCCCCCCOCC(O)CO (stereo not drawn)
not listed: [7] | [9]
inactive: all other assays above

CC(C)c1cccc(C(C)C)c1N
not listed: [9]
inactive: all other assays above

COc1ccc(NC(C)=O)cc1
not listed: [9]
inactive: all other assays above

O=C(O)c1ccc[n+]([O-])c1
not listed: [9]
inactive: all other assays above

C[N+](C)(C)CC[N+]1(C)Cc2c(Cl)c(Cl)c(Cl)c(Cl)c2C1
not listed: [9]
inactive: all other assays above

CC(C)CCCC(C)NCCC(C)C (stereo not drawn)
not listed: [9]
inactive: all other assays above

CCCCCCCCCCCCCCCCCC(=O)OCCCCCCCCCCCCCC(C)C
not listed: [9]
inactive: all other assays above

CC(C)COC(=O)c1ccccc1O
not listed: [9]
inactive: all other assays above

CC(C)CCCC(C)CCCC(C)CCCCC(C)CCCC(C)CCCC(C)C (stereo not drawn)
not listed: [9]
inactive: all other assays above

CCC(=O)c1cccc(Cl)c1
not listed: [9]
inactive: all other assays above

CCCCCCC(=O)OCC
not listed: [9]
inactive: all other assays above

CC(C)=CC(=O)O
not listed: [7] | [9]
inactive: all other assays above

CCCCc1ccc2cccc(S(=O)(=O)O)c2c1
not listed: [9]
inactive: all other assays above

Cc1onc(-c2ccccc2)c1-c1ccc(S(N)(=O)=O)cc1
not listed: [9]
inactive: all other assays above

CC(=O)c1ccc(C)cc1
not listed: [9]
inactive: all other assays above

CCc1cc(S(=O)(=O)O)c2cc(C(C)C)cccc1-2
not listed: [7] | [9]
inactive: all other assays above

CC(C)(O)c1ccccc1
not listed: [9]
inactive: all other assays above

CSc1ccc(C=O)cc1
not listed: [9]
inactive: all other assays above

CN(C)C(=O)Nc1ccccc1
not listed: [9]
inactive: all other assays above

C=C[Si](OC)(OC)OC
not listed: [9]
inactive: all other assays above

C=C(C)C(=O)OCCCCCCCCCCCCCCCCCC
not listed: [9]
inactive: all other assays above

COc1nc(C)nc(N)n1
not listed: [9]
inactive: all other assays above

NC(CS)C(=O)O (stereo not drawn)
not listed: [3] | [8] | [9]
inactive: all other assays above

C=CCn1c(=O)n([C@@H]2O[C@H](CO)[C@@H](O)[C@H]2O)c2nc(N)[nH]c(=O)c21
inactive: [1] | [3] | [5] | [9] | [6]

C#CC(C)(O)CC(C)C (stereo not drawn)
not listed: [3] | [9]
inactive: all other assays above

O=C(O)Cc1cc(I)c(Oc2cc(I)c(O)c(I)c2)c(I)c1
inactive: [1] | [3]

Nc1[nH]c(=O)ncc1F
not listed: [2]
inactive: all other assays above

CC(C)(C)C(=O)/C=C/c1ccc(Cl)cc1
not listed: [2] | [4] | [8]
inactive: all other assays above

Nc1ccn(C2CO[C@H](CO)O2)c(=O)n1 (stereo partly drawn)
not listed: [2] | [4]
inactive: all other assays above
